Results: PubChem BioAssay AID1508600 (Functional Genomics Laboratory (NCATS/FGL), 2020)
In all, about 53,000 sequences went through this assay and about 3,700 (7%) were called active.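 Rule for the calls: active = gene knockdowns whose robust z-score for IL-1 alpha signal is at least 2 or at most -2, so actives lie on both sides; inactive = the rest.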 Shown is part of a subset that was picked to be rich in actives.

experiment: Components of the Cytosolic LPS Sensing Pathway: Gene Identification via Genome-wide siRNA Screen; conditions: RAW264.7 macrophages, IL-1a HTRF, actives lie on both sides, screened at 100 nM (by protocol), cells primed 5 h with Pam3CSK4 first;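 note: robust z of the log signal after scaling to non-targeting control siRNA wells of the plate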
In short: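 Read-out: IL-1a HTRF on supernatant, divided by plate negative-control median ×100, log-transformed and converted to robust z-score. Cells were RAW264.7 given 100 nM siRNA, Pam3CSK4-primed 5 hours, then LipidA-transfected 24 hour.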

For CCUGUUAUGACCGUUCAUGTT against Prpf4, which z-score is on record?
The z-score was 0.551 (inactive).

For CCCUAAGCUCUGUUCCCAGTT against Olfr371, which z-score is on record?
Its z-score is -0.561 (inactive).

With GGGAUCAUUGCUGUCCUCUTT against Adora2b as the sequence, how does the z-score read?
Its z-score is -1.33 (inactive).

Which z-score does the source give for GGUAUUGGAAAGUAGAAACTT against Igflr1 here?
The z-score was 0.515 (inactive).

Which z-score does the source give for GGGACUGGACCCAUACAAUTT against Cox5b here?
Its z-score is 4.27 (active).

With GGAGAAUUAACUGUUCCUCTT against Kcnmb2 as the sequence, how does the z-score read?
Its z-score is 2.23 (active).

For GCCAGCUAAAGAAGUCUAUTT against Gpr17, which z-score is on record?
The z-score was 2.81 (active).

With CCCAAGAAUUGGAUUCCAGTT against Lta as the sequence, how does the z-score read?
The z-score was -0.528 (inactive).

Which z-score does the source give for CCCAAUGUUUCUAAUCAUGTT against Arhgap12 here?
The z-score was 0.306 (inactive).

Which z-score does the source give for GGAAAUGCCAUAGUCCUAUTT against Mrgprb5 here?
Its z-score is -2.54 (active).

With GCAAAAAAUCACUUCGAGUTT against Mgat4a as the sequence, how does the z-score read?
Its z-score is -0.377 (inactive).

For GCCACUUGUGCUAAGCUGUTT against Ager, which z-score is on record?
Its z-score is -0.768 (inactive).

With GGGAAUGGCUAAUGUUUAUTT against Stk38l as the sequence, how does the z-score read?
Its z-score is 2.32 (active).

For GCCCAGAUCAAUUUGAGCGTT against Grhl2, which z-score is on record?
The z-score was -0.674 (inactive).

For GGUCGCACAAGGUAUUAUATT against AI661453, which z-score is on record?
The z-score was -0.402 (inactive).

For GCACUCAGAACAACUAAAATT against Dglucy, which z-score is on record?
The z-score was 0.641 (inactive).

Which z-score does the source give for GGAUCCAAGGGCAAAAGAUTT against St6galnac1 here?
Its z-score is -1.36 (inactive).

Which z-score does the source give for CGACAGUGAAUGCGCUAAGTT against Slc7a9 here?
Its z-score is -0.218 (inactive).

Which z-score does the source give for “CCCGAAUUGACAACAUCGUTT against Olfr855” here?
The z-score was 0.566 (inactive).

With GGUGACUGACAACCAGACATT against Dkkl1 as the sequence, how does the z-score read?
Its z-score is -0.171 (inactive).

Which z-score does the source give for GCACCAAUCAAUGAGGAGATT against Was here?
The z-score was -0.785 (inactive).

With GGUUAGCUUCUUAAAACCATT against Adcy10 as the sequence, how does the z-score read?
The z-score was -0.605 (inactive).

With GGGUAUGGUUCUGUUGGCATT against Pxmp4 as the sequence, how does the z-score read?
The z-score was -1.45 (inactive).

Which z-score does the source give for GGCCCAAGAGCAUUCUGGATT against Slc25a19 here?
The z-score was 0.552 (inactive).

Which z-score does the source give for GGAUUUCAGAAAGUGGCCUTT against Acad8 here?
Its z-score is -1.22 (inactive).

For GCCACUUUAGUAUGGAAUGTT against Nxt1, which z-score is on record?
Its z-score is 0.822 (inactive).

For CGGCUUCUUAGGAAACUCUTT against Olfr358, which z-score is on record?
Its z-score is -0.369 (inactive).

With GCUCGAGUGUAAGAUCUGUTT against Rnf182 as the sequence, how does the z-score read?
The z-score was 0.355 (inactive).

With UGUUCCUAGGUCAGCUACUTT against Olfr1200 as the sequence, how does the z-score read?
The z-score was -1.54 (inactive).

Which z-score does the source give for GGAAAUCCAGAAGCGUGUGTT against Gtpbp3 here?
Its z-score is -0.436 (inactive).
